Holding throughout (settings): concentration: 1 μM, replicates: in singlicate; n = 1
The test system of test [1] is AAK1.
For test [2], the system named is ABL1-nonphosphorylated.
Test [3] deals with ABL1-phosphorylated.
The subject of test [4] is ABL2.
In test [5] the test system is ACVR1B.
Test [6] deals with ACVR1.
The test system of test [7] is ACVR2A.
Test [8] relates to ACVR2B.
Test [9] concerns ACVRL1.
In test [10] the test system is T1, ADCK3.
T1 construct: gene CABC1

The test system of test [11] is ADCK4.
The subject of test [12] is AKT1.
The subject of test [13] is AKT2.
Test [14] deals with AKT3.
Test [15] relates to ALK.
Test [16] deals with T2, AMPK-alpha1.
T2 construct: gene PRKAA1

Test [17] concerns T3, AMPK-alpha2.
T3 construct: gene PRKAA2

Test [18] relates to ANKK1.
Test [19] concerns T4, ARK5.
T4 construct: gene NUAK1

The subject of test [20] is T5, ASK1.
T5 construct: gene MAP3K5
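Note: KINOMEscan kinase panel screen.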

In the case of `COC(=O)Nc1nc2ccc(Oc3ccc(NC(=O)Nc4cc(C(F)(F)F)ccc4F)cc3)cc2n1C.Cl` [GW692089], the “%Inh” value in test [1] is on record as 0%; in [2], 98.4%; in test [3] it was 49%; in test [4], 84%; in test [5], 0%; in test [6] it was 0%. For the same compound, the “%Inh” value in test [7] amounted to 0%; in test [8] it was 0%; in [9], 0%; in test [10], 0%; in test [11], 33%; in test [12] it was 0%. The “%Inh” value in [13] came to 0%; in test [14], 0%; in test [15], 3%; in test [16], 0%; in test [17], 22%; in [18], 31%. Further, the “%Inh” value in test [19] stood at 16%; in test [20] it was 40%.
Turning to `COc1cc(Nc2ncc3c(C)nc(-c4cc5ccccc5[nH]4)n3n2)cc(OC)c1OC` [GW869516], the “%Inh” value in test [1] is given as 0%; in test [2], 32%; in test [3], 24%; in test [4], 21%; in [5] it was 8%; in test [6], 0%. Also, the “%Inh” value is listed as 9% in [7]; 24% in [8]; 0% in test [9]; 22% in test [10]; 3% in test [11]; 8% in test [12]. Moreover, the “%Inh” value in test [13] was 0%; in [14] it was 0%; in test [15], 0%; in test [16] it was 89%; in [17], 61%; in test [18] it was 0%. In addition, the “%Inh” value in test [19] and in test [20] was 0% in each case.
For the compound `Nc1ncc(-c2cccnc2)c2scc(-c3ccc4c(c3)CCN4C(=O)Cc3ccccc3)c12` [GSK683281], the “%Inh” value in test [1] came out at 24%; in test [2], 94.1%; in [3], 54%; in [4], 62%; in [5], 0%; in test [6] it was 0%. Also, the “%Inh” value in test [7] came to 0%; in test [8] it was 0%; in test [9] it was 3%; in test [10], 5%; in test [11], 32%; in test [12] it was 0%. Besides, the “%Inh” value in test [13] came to 21%; in [14] it was 0%; in [15], 29%; in test [16], 97.4%; in test [17], 20%; in test [18] it was 19%. Further, the entries for the “%Inh” value in test [19] and in test [20] were 32% and 22%, respectively.
Turning to `COc1cc(Nc2nccc(-c3c(-c4cccc(NC(=O)c5c(F)cccc5F)c4)nn4ncccc34)n2)cc(OC)c1OC` [GSK327238], the “%Inh” value in test [1] was 13%; in test [2], 92.9%; in [3], 24%; in [4] it was 80%; in [5], 14%; in [6] it was 0%. Also, the “%Inh” value in [7] worked out at 0%; in test [8] it was 0%; in test [9], 0%; in test [10], 0%; in test [11], 93.7%; in test [12], 0%. Further, the “%Inh” value in test [13] was determined as 11%; in test [14] it was 17%; in test [15], 20%; in [16], 9%; in test [17], 48%; in test [18], 29%. The results for the “%Inh” value in test [19] and in test [20] were 97.4% and 0%, respectively.
Consider `CN(C)S(=O)(=O)c1cc(-c2ccc3nccc(-c4cccc(S(N)(=O)=O)c4)c3c2)cnc1N` [GSK1669921], for which the “%Inh” value in [1] is recorded as 26%; in [2], 0%; in [3] it was 0%; in test [4], 17%; in test [5], 0%; in [6], 88%. In addition, the “%Inh” value in test [7] is listed as 0%; in [8] it was 0%; in test [9], 0%; in [10] it was 16%; in [11], 0%; in test [12], 0%. Besides, the “%Inh” value is reported as 5% in test [13]; 0% in test [14]; 30% in test [15]; 3% in [16]; 0% in test [17]; 5% in test [18]. The “%Inh” value was found to be 11% in test [19] and 0% in test [20].
As for `C[C@@H]1CC[C@@H](C(=O)Nc2ccccc2)CN1c1cc(-c2ccc3c(N)n[nH]c3c2)nc(N)n1` [GSK2286062], the “%Inh” value in test [1] is 18%; in [2], 0%; in [3] it was 0%; in test [4], 2%; in [5], 0%; in [6], 0%. The “%Inh” value in test [7] is given as 0%; in test [8], 0%; in [9] it was 0%; in test [10] it was 29%; in [11], 14%; in test [12] it was 0%. The “%Inh” value in test [13] is on record as 7%; in test [14] it was 0%; in test [15], 0%; in test [16], 13%; in [17] it was 0%; in test [18] it was 3%. The “%Inh” value is given as 19% in [19] and 0% in test [20].
Regarding `Nc1ncnc2c1nc(-c1ccccc1)n2-c1ccccc1` [SKF-97293], the “%Inh” value in [1] is reported as 0%; in test [2], 8%; in test [3] it was 0%; in test [4] it was 2%; in [5] it was 7%; in test [6] it was 0%. Also, the “%Inh” value in test [7] worked out at 4%; in [8], 0%; in [9], 14%; in [10], 11%; in [11], 0%; in test [12], 2%. For the same compound, the “%Inh” value in [13] was determined as 3%; in test [14], 16%; in test [15] it was 52%; in [16], 23%; in test [17] it was 31%; in [18] it was 29%. Also, the “%Inh” value in [19] and in test [20] was 0% in each case.
Take `O=c1[nH]cc(-c2ccc(N3CCOCC3)cc2)c2sc(-c3cn[nH]c3)cc12` [GSK2276055]: the “%Inh” value in [1] is given as 23%; in [2] it was 0%; in [3], 0%; in [4] it was 0%; in test [5], 0%; in test [6], 0%. Also, the “%Inh” value in [7] was 2%; in test [8], 0%; in test [9] it was 0%; in [10], 0%; in test [11] it was 0%; in test [12] it was 0%. Besides, the “%Inh” value was 16% in test [13]; 0% in test [14]; 4% in test [15]; 0% in test [16]; 0% in test [17]; 21% in test [18]. The results for the “%Inh” value in test [19] and in [20] were 18% and 0%, respectively.

Values taken from publication PMC5540273 (PLoS ONE, 2017).
